Measured values taken from PubChem BioAssay (EPA / NIEHS).
Calls of active or inactive are those of the source. How the source made its calls: active means hit-call score of the fitted dose curve at least 0.9, where 1 is the maximum; inactive means score below 0.9.

What follows are compounds tested on Heat shock 70 kDa protein 1 (HSPA1A), gene 3303 (assay: LTEA_HepaRG_HSPA1A: Life Technologies and Expression Analysis (LTEA) Assay for Heat shock 70 kDa protein 1 (HSPA1A) using HepaRG (AID 2283502)). Conditions: mRNA level, 48 h; actives raise or lower the signal.
Description: LTEA_HepaRG is a cell based, multiplexed-readout assay that uses HepaRG, a human liver cell line, with measurements taken at 48 hours after chemical dosing on a 96-well plate.LTEA_HepaRG_HSPA1A is one of 102 assay component(s) measured in the LTEA HepaRG cell culture assay. It is a marker of Oxidative Stress.Data from the assay component LTEA_HepaRG_HSPA1A was analyzed into 1 endpoint. This assay endpoint, LTEA_HepaRG_HSPA1A, was analyzed with bidirectional fitting relative to DMSO as the negative control and baseline of activity. Using a type of inducible reporter, measures of mRNA induction for gain or loss-of-signal activity can be used to understand regulation of transcription factor activity. To generalize the intended target to other relatable targets, this assay endpoint is annotated to the dna binding intended target family, where the subfamily is heat shock protein.
A total of 1060 chemcials from the ToxCast library were tested in eight-point concentration-response experiments. Cell culture and cytotoxicity assays were conducted at Thermo Fisher Scientific's Custom Services facility (Madison, WI). A single lot of human HepaRG cells (Thermo Fisher Scientific, Frederick, MD) was used for the cell culture experiments. 96-well format collagen type I coated plates of human HepaRG cells were prepared using established methods. Briefly, cryopreserved HepaRG cells were thawed, plated at a density of approximately 100,000 cells/well in HepaRG Thaw, Plate, and General Purpose media (HPRG770, Thermo Fisher Scientific), and incubated for 48 hours. 0.5% DMSO was selected as vehicle control to balance the requisite need of DMSO in HepaRG cultures to maintain differentiation (for example, baseline metabolism, proportions of hepatocytes vs. cholangiocytes), while enabling further hepatic receptor pathway activation (for example, PXR and CAR) in response to chemical exposure. 48 hours after plating, the culture medium was replaced with HepaRG Serum-Free Incudtion Media. Cells were exposed to each test chemical in duplicate and maintained in CO2 incubators for another 48 hours. Chemical plates were thawed to room temperature and 200x concentrations of treatment groups were prepared. 8-point conentration-reponse curves were made with the highest exposure at 100 uM, followed by half-log dilutions, all in 0.5% DMSO. Each test plate contained variouse controls, induction positive controls (1mM phenobarbital), cytotoxicity positive controls ([…] aflatoxin B1), vehicle controls (0.5% DMSO), and total lysis controls (0.5% DMSO). Cell morphology images were taken using an Essen IncuCyte FLR automated microscope, with six 96-well plates imaged in about 24 minutes. Images were captured and exported and JPEG files. Spent culture media was transfered to black-well plates for the LDH assay, and remaining media was sorted at -80 C for later use. Cells were treated with RLT buffer and frozen until shipped for gene expression analysis. Total RNA was isolated from the cell suspension in 75 uL of Buffer RLT (Qiagen, Germantown, MD 20874) by Quintiles/Expression Analysis (Durham, NC) using a custom isolation procedure. Total RNA from each plate well was transferred to a preamplification plate. Fluidigm's 96.96 Dynamic ArrayTM (Fluidigm, Amsterdam, the Netherlands) technology was used for gene expression analyses by quantitative reverse transcription polymerase chain reaction (qRT-PCR, performed by Quintiles/Expression Analysis, Durham, NC)89. Standard TaqManTM Assays (Applied Biosystems/ThermoFisher Scientific, Foster City, CA) were used to assess the expression of 93 genes selected based on their selectivity and sensitivity to important hepatic receptors known to be modulated by environmental chemicals; importance in human hepatocyte functionality; and hepatotoxicity. […]
With `CC(C)CCCCCCCOC(=O)CCCCC(=O)OCCCCCCCC(C)C` the outcome was “inactive”.
With `O=C(O)c1cccc(Oc2ccccc2)c1` the outcome was “inactive”.
With `COC(=O)c1c(Cl)c(Cl)c(C(=O)OC)c(Cl)c1Cl` the outcome was “inactive”.
In the case of `O=C1CCC(N2C(=O)c3ccccc3C2=O)C(=O)N1` (stereo not given), the outcome is reported as “inactive”.
In the case of `Cc1ccc(S(=O)(=O)O)cc1C`, the outcome is reported as “inactive”.
For `Oc1ccc2c(c1)-c1ccccc1C2`, the outcome was “inactive”.
With `COCCOCCOCCOC` the outcome was “inactive”.
`CC(=O)OCCC(C)C` was tested, and the outcome was “inactive”.
In the case of `CCC(C)(C)C(=O)O[C@H]1C[C@@H](C)C=C2C=C[C@H](C)[C@H](CC[C@@H]3C[C@@H](O)CC(=O)O3)[C@H]21`, the outcome is reported as “inactive”.
With `CC(O)CN(CCN(CC(C)O)CC(C)O)CC(C)O` (stereo not given) the outcome was “inactive”.
`C=CCCCCCCCCC(=O)O` was tested, and the outcome was “inactive”.
`CNCc1ccc(NC(=O)c2c[nH]c3c2C(=O)CCC3)cc1` was tested, and the outcome was “inactive”.
`CC[C@H]1OC(=O)[C@H](C)[C@@H](O[C@H]2C[C@@](C)(OC)[C@@H](O)[C@H](C)O2)[C@H](C)[C@@H](O[C@@H]2O[C@H](C)C[C@H](N(C)C)[C@H]2O)[C@](C)(O)C[C@@H](C)C(=O)[C@H](C)[C@@H](O)[C@]1(C)O` was tested, and the outcome was “inactive”.
With `CC(=O)c1ccc2c(c1)[C@H](NC(=O)c1ccc(F)cc1)[C@@H](O)C(C)(C)O2` the outcome was “inactive”.
In the case of `CCCCCCCCO`, the outcome is reported as “inactive”.
For `Fc1ccccc1[C@@H](F)COC1CCC(Nc2ncnc3[nH]ncc23)CC1` (stereo not given in full), the AC50 was 50 µM (active).
`CCc1cc(SCc2sc(-c3ccc(C(F)(F)F)cc3)nc2CN2CCN(c3ccc(OC)cc3)CC2)ccc1OCC(=O)O` was tested, and the AC50 was 89.4 µM (active).
In the case of `Cn1cnc([N+](=O)[O-])c1Sc1ncnc2nc[nH]c12`, the outcome is reported as “inactive”.
In the case of `CN(C)c1ccc(N=NS(=O)(=O)O)cc1`, the outcome is reported as “inactive”.
For `C[C@](N)(Cc1ccc(O)c(O)c1)C(=O)O`, the outcome was “inactive”.
In the case of `C1N2CN3CN1CN(C2)C3`, the outcome is reported as “inactive”.
For `Cn1c(=O)c2c(ncn2C)n(C)c1=O`, the outcome was “inactive”.
With `CCCC(=O)OCC` the outcome was “inactive”.
`CCOCCOCCOCCO` was tested, and the outcome was “inactive”.
With `CCOc1cccc(-n2cc(C(=O)N3CCN(c4cc(C(=O)O)c5ccccc5c4)CC3)nc2-c2ccc(C)cc2)c1` the AC50 was 86.5 µM (active).
With `CC(C)=CCCC(C)CCO` (stereo not given) the outcome was “inactive”.
In the case of `CC[C@H]1CC[C@H](NCc2cc3c(cc2OC)[C@H]2C[C@H]2C(=O)N3C)[C@H](c2ccccc2)N1`, the outcome is reported as “inactive”.
`CC(C)=CCC/C(C)=C\CO` was tested, and the outcome was “inactive”.
`CCCCC(CC)COC(=O)CCCCCCCCC(=O)OCC(CC)CCCC` (stereo not given) was tested, and the outcome was “inactive”.
For `O=C(O)c1cccc(N(Cc2cccnc2)c2ccc(OC(F)F)c(OC(F)F)c2)c1`, the outcome was “inactive”.
With `On1ccccc1=S` the outcome was “inactive”.
`Clc1nc(Cl)c(Cl)c(Cl)c1Cl` was tested, and the outcome was “inactive”.
In the case of `O=C(O)CCN(C1(C(=O)NO)CCCC1)S(=O)(=O)c1ccc(Oc2ccc(F)cc2)cc1`, the outcome is reported as “inactive”.
With `COc1cccc(-c2ccc(/C=C\CN3CCCCCC3)cc2Cl)c1` the AC50 was 67.9 µM (active).
`Nc1cccc(N)c1` was tested, and the outcome was “inactive”.
With `COC(=O)CC(=O)OC` the outcome was “inactive”.
In the case of `CCCCC(CC)COC(=O)c1ccc(C(=O)OCC(CC)CCCC)cc1` (stereo not given), the outcome is reported as “inactive”.
`Cc1ccc(C)c(O)c1` was tested, and the outcome was “inactive”.
`O=c1n(CC2CO2)c(=O)n(CC2CO2)c(=O)n1CC1CO1` (stereo not given) was tested, and the outcome was “inactive”.
For `COC(=O)c1ccccc1O`, the outcome was “inactive”.
